Drawing on PubChem BioAssay (EPA / NIEHS), this text covers outcome and AC50 for 7 molecules.

The source made the active and inactive calls. Rule for the calls: active = hit-call score of the fitted dose curve at least 0.9, where 1 is the maximum; inactive = score below 0.9.

Read-out in test [1]: Vascular endothelial growth factor receptor 2 (Homo sapiens) (UniProt P35968)
In words: BSK_4H_VEGFRII: BioMAP Diversity Plus: 4H Assay for Vascular endothelial growth factor receptor 2 (VEGFR2) Biomarker Activity (AID 2283031).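 For AC50: cell-surface VEGFR2 protein level quantified by ELISA.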 Conditions: primary human endothelial cells (HUVEC); actives raise or lower the signal. A digest of the protocol: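 Primary human umbilical vein endothelial cells (4H system), 24 h exposure; cell-surface VEGFR2 measured by ELISA. Bidirectional fitting versus DMSO; cytotoxicity checked in parallel by SRB total-protein staining.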

Read-out in test [2]: Human Leukocyte Antigen - DR isotype (HLADR), HLA-DRA (gene 3122)
The test is described as follows: BSK_BE3C_HLADR: BioMAP Diversity Plus: BE3C Assay for Human Leukocyte Antigen - DR isotype (HLADR) Biomarker Activity (AID 2283032). Conditions: primary human bronchial epithelial cells; actives raise or lower the signal. In outline: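 Human primary bronchial epithelial cells in the BE3C system were exposed to chemicals for 24 h, after which HLA-DR levels were quantified by ELISA. Activity was fitted bidirectionally, gain or loss of signal, against DMSO as negative control and baseline.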

Read-out in test [3]: Vascular cell adhesion molecule 1 (VCAM1), VCAM1 (gene 7412)
In words: BSK_4H_VCAM1: BioMAP Diversity Plus: 4H Assay for Vascular cell adhesion molecule 1 (VCAM1) Biomarker Activity (AID 2283033).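 For outcome: cell-surface VCAM-1 protein measured by ELISA.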 Particulars: primary human endothelial cells (HUVEC); actives raise or lower the signal. In outline:
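Primary human umbilical vein endothelial cells were exposed to chemicals for 24 h, after which VCAM-1 was quantified by ELISA. Responses were fitted bidirectionally against DMSO as negative control and activity baseline.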

Read-out in test [4]: Interferon-gamma inducible Protein 10 (IP10), CXCL10 (gene 3627)
In words: BSK_BE3C_IP10: BioMAP Diversity Plus: BE3C Assay for Interferon-gamma inducible Protein 10 (IP10) Biomarker Activity (AID 2283034). Particulars: primary human bronchial epithelial cells; actives raise or lower the signal. In outline:
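Human primary bronchial epithelial cells were exposed to chemicals for 24 hours, after which IP-10 levels were measured by ELISA. Data were fitted bidirectionally against DMSO, which served as the negative control and activity baseline.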

Read-out in test [5]: Monokine induced gamma interferon (MIG), CXCL9 (gene 4283)
In words: BSK_BE3C_MIG: BioMAP Diversity Plus: BE3C Assay for Monokine induced gamma interferon (MIG) Biomarker Activity (AID 2283035). Conditions: primary human bronchial epithelial cells; actives raise or lower the signal. In outline: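 Primary human bronchial epithelial cells treated for 24 h; MIG levels measured by ELISA, fitted bidirectionally versus DMSO. Parallel SRB total-protein staining assessed cytotoxicity.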

Read-out in test [6]: Plasminogen activator inhibitor-1 (PAI1), SERPINE1 (gene 5054)
In words: BSK_BE3C_PAI1: BioMAP Diversity Plus: BE3C Assay for Plasminogen activator inhibitor-1 (PAI1) Biomarker Activity (AID 2283037). Conditions: primary human bronchial epithelial cells; actives raise or lower the signal. A digest of the protocol:
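Human primary bronchial epithelial cells were exposed to chemical for 24 h, then PAI-1 was quantified by ELISA. Activity was fitted bidirectionally relative to the DMSO negative control baseline.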

Read-out in test [7]: urokinase plasminogen activator (uPA), PLAU (gene 5328)
In words: BSK_BE3C_uPA: BioMAP Diversity Plus: BE3C Assay for urokinase plasminogen activator (uPA) Biomarker Activity (AID 2283038).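 Note: uPA protein level quantified by ELISA in cell cultures; uPA read one day after compound addition.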 Conditions: primary human bronchial epithelial cells; actives raise or lower the signal. In outline: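 Primary human bronchial epithelial cells, uPA measured by ELISA 24 h after dosing. Bidirectional change relative to DMSO; cytotoxicity checked in parallel cultures by sulforhodamine B total-protein staining.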

Read-out in test [8]: Urokinase-type plasminogen activator receptor (uPAR), PLAUR (gene 5329)
The test is described as follows: BSK_BE3C_uPAR: BioMAP Diversity Plus: BE3C Assay for Urokinase-type plasminogen activator receptor (uPAR) Biomarker Activity (AID 2283039).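 For outcome: cells exposed to compound for one day before measurement.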 Conditions: primary human bronchial epithelial cells; actives raise or lower the signal. A digest of the protocol: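 Primary human bronchial epithelial cells were dosed with chemical and harvested 24 h later; uPAR was quantified by ELISA. Activity was fitted bidirectionally against DMSO as negative control and baseline.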

Read-out in test [9]: Interleukin-6 (IL6), IL6 (gene 3569)
In words: BSK_CASM3C_IL6: BioMAP Diversity Plus: CASM3C Assay for Interleukin-6 (IL6) Biomarker Activity for (AID 2283040). Conditions: primary human coronary artery smooth muscle cells; actives raise or lower the signal.

Read-out in test [10]: Interleukin-8 (IL8), CXCL8 (gene 3576)
In words: BSK_CASM3C_IL8: BioMAP Diversity Plus: CASM3C Assay for Interleukin-8 (IL8) Biomarker Activity (AID 2283042).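 Note: IL-8 protein level quantified by ELISA.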 Particulars: primary human coronary artery smooth muscle cells; actives raise or lower the signal.

Read-out in test [11]: Human Leukocyte Antigen - DR isotype (HLADR), HLA-DRA (gene 3122)
The test is described as follows: BSK_CASM3C_HLADR: BioMAP Diversity Plus: CASM3C Assay for Human Leukocyte Antigen - DR isotype (HLADR) Biomarker Activity (AID 2283043).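 Note: cell-surface HLA-DR protein level quantified by ELISA.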 Conditions: primary human coronary artery smooth muscle cells; actives raise or lower the signal.

Read-out in test [12]: Macrophage colony-stimulating factor (MCSF), CSF1 (gene 1435)
In words: BSK_CASM3C_MCSF: BioMAP Diversity Plus: CASM3C Assay for Macrophage colony-stimulating factor (MCSF) Biomarker Activity (AID 2283044).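 Note: M-CSF protein amount quantified by ELISA after 24 h exposure.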 Conditions: primary human coronary artery smooth muscle cells; actives raise or lower the signal.

Read-out in test [13]: Low-density lipoprotein receptor (LDLR), LDLR (gene 3949)
In words: BSK_CASM3C_LDLR: BioMAP Diversity Plus: CASM3C Assay for Low-density lipoprotein receptor (LDLR) Biomarker Activity (AID 2283045).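 Note: LDLR protein level on the cell surface quantified by ELISA.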 Particulars: primary human coronary artery smooth muscle cells; actives raise or lower the signal.

Read-out in test [14]: Monocyte Chemoattractant Protein-1 (MCP1), CCL2 (gene 6347)
The test is described as follows: BSK_CASM3C_MCP1: BioMAP Diversity Plus: CASM3C Assay for Monocyte Chemoattractant Protein-1 (MCP1) Biomarker Activity (AID 2283046).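 Note: MCP-1 level quantified by ELISA 24 h after dosing.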 Particulars: primary human coronary artery smooth muscle cells; actives raise or lower the signal.

Test [15] in a line: BSK_CASM3C_Proliferation: Cell Proliferation Assessment in the BioMAP Diversity Plus: CASM3C Assay (AID 2283047).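 Note: sulforhodamine B total protein stain as relative cell number at 560 nm; sub-confluent cells exposed 48 h before staining; fitted both ways against DMSO so gain or loss of cell number.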 Conditions: primary human coronary artery smooth muscle cells.
Read-out in test [16]: Monokine induced gamma interferon (MIG), CXCL9 (gene 4283)
The test is described as follows: BSK_CASM3C_MIG: BioMAP Diversity Plus: CASM3C Assay for Monokine induced gamma interferon (MIG) Biomarker Activity (AID 2283048). Particulars: primary human coronary artery smooth muscle cells; actives raise or lower the signal.

Read-out in test [17]: serum amyloid A (SAA), SAA1 (gene 6288)
In words: BSK_CASM3C_SAA: BioMAP Diversity Plus: CASM3C Assay for serum amyloid A (SAA) Biomarker Activity (AID 2283049).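 Note: SAA protein level quantified by ELISA.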 Particulars: primary human coronary artery smooth muscle cells; actives raise or lower the signal.

Read-out in test [18]: Transforming growth factor beta 1 (TGFb1), TGFB1 (gene 7040)
The test is described as follows: BSK_BE3C_TGFb1: BioMAP Diversity Plus: BE3C Assay for Transforming growth factor beta 1 (TGFb1) Biomarker Activity (AID 2283036). Particulars: primary human bronchial epithelial cells; actives raise or lower the signal. A digest of the protocol: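 Human primary bronchial epithelial cells (BE3C system) were dosed with chemical and TGF-b1 levels measured by ELISA at 24 h. Activity was fitted bidirectionally relative to DMSO negative control as baseline.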

Read-out in test [19]: Tissue plasminogen activator (tPA), PLAT (gene 5327)
In words: BSK_BE3C_tPA: BioMAP Diversity Plus: BE3C Assay for Tissue plasminogen activator (tPA) Biomarker Activity (AID 2283041).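 Note: tPA level quantified by ELISA one day after compound addition.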 Conditions: primary human bronchial epithelial cells; actives raise or lower the signal. In outline: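 Human primary bronchial epithelial cells were dosed with chemical and tPA biomarker levels measured by ELISA 24 hours later. Activity was fitted bidirectionally against DMSO as negative control and baseline.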

As to `O=C(O)C(F)(F)C(F)(F)C(F)(F)C(F)(F)C(=O)O`, the result in [1], in test [2], in test [3], in test [4], in test [5] and in test [6] was inactive. Further, the outcome in test [7], in test [8], in test [9], in [10], in test [11] and in test [12] was inactive. Also, the result in test [13], in test [14], in test [15], in test [16] and in test [17] was inactive.

As to `c1ccc2sc(SSN3CCOCC3)nc2c1`, the outcome in test [1], in test [2], in test [5], in [18], in [6] and in test [7] was inactive. Also, the outcome in test [8] and in test [13] was inactive. Moreover, the AC50 was 6.28 µM (active) in test [3]; 12.3 µM (active) in [4]; 12 µM (active) in test [9]; 20 µM (active) in [10]; 4.62 µM (active) in test [11]; 6.94 µM (active) in test [12]. For the same molecule, the AC50 is 8.56 µM (active) in test [14], 2.19 µM (active) in test [15], 15.8 µM (active) in test [16] and 5.46 µM (active) in test [17].

`C=CC(=O)OCCCCCCCC(C)C`: the result in [1], in [2], in [4], in test [5], in test [18] and in test [6] was inactive. Besides, the outcome in test [7], in [8], in test [9], in test [10], in test [11] and in [12] was inactive. In addition, the result in test [13], in test [14], in test [15], in test [16] and in [17] was inactive. For the same molecule, the AC50 in test [3] was 15.7 µM (active).

With `C=CCCCCCCCCC=O`, the result in [1], in test [2], in test [3], in test [4], in [5] and in test [18] was inactive. Besides, the result in test [6], in test [7], in test [8], in [9], in [10] and in test [11] was inactive. The result in test [12], in [13], in test [14], in [15], in [16] and in test [17] was inactive.

Regarding `Clc1cc(Cl)c(Cl)c(Cl)c1Cl`, the result in test [1], in [2], in [4], in test [5], in test [18] and in test [6] was inactive. Also, the outcome in test [7], in [8], in [9], in [10], in [11] and in test [12] was inactive. Moreover, the outcome in test [13], in [14], in [15], in test [16] and in test [17] was inactive. The concentration at half-maximal activity (AC50) in test [3] is 20 µM (active).

For `C=CC(=O)NC(C)(C)C`, the result in test [1], in test [2], in test [3], in test [4], in test [5] and in test [18] was inactive. Also, the outcome in [6], in test [7], in [8], in test [9], in [19] and in test [10] was inactive. The outcome in test [11], in [12], in test [13], in test [14], in test [15] and in test [16] was inactive. In test [17], the result was inactive.

`C=CC(=O)OCCCCCCOC(=O)C=C`: the AC50 in test [1] is 20 µM (active); in [2] it was 7.89 µM (active); in test [3] it was 20 µM (active); in test [4], 26 µM (active); in [5], 35.7 µM (active); in test [8], 11.4 µM (active). The half-maximal activity concentration (AC50) is 14.2 µM (active) in [9]; 10.1 µM (active) in test [10]; 10.5 µM (active) in [11]; 18 µM (active) in test [12]; 20 µM (active) in test [13]; 34 µM (active) in test [14]. Further, the AC50 in test [15] was 20 µM (active); in test [16] it was 23.3 µM (active). For the same molecule, the outcome in [18], in test [6], in test [7] and in [17] was inactive.

By AC50 is commonly meant the concentration at which the activity in the assay is half-maximal.
